For ten compounds, Potency and outcome results are on record in PubChem BioAssay (Tox21).

The nature of test [1]: qHTS assay to identify small molecule antagonists of the vitamin D receptor (VDR) signaling pathway - cell viability counter screen (AID 743225). Further: nearly all actives have a fitted effect of over 50% in size. A digest of the protocol: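 VDR-UAS-bla HEK 293T cells were plated and incubated 4 h at 37C, then dosed with compound plus 3 nM (final) 1-alpha,25-dihydroxyvitamin D3 for 16 h. After the 2 h beta-lactamase read, viability in the same wells was read as CellTiter-Glo luminescence after 30 min at room temperature.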
For orientation: Quantitative high-throughput screening tests each substance at several concentrations.

Test [2] can be described thus: qHTS assay to identify small molecule agonists of the NFkB signaling pathway (AID 1159509; active means well fitted curve in the direction sought with a large enough effect in the signal ratio in the repeat runs, not every such curve was filed as active; the % refers to the signal ratio). A digest of the protocol: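 Beta-lactamase reporter assay run in quantitative high-throughput format on an NF-kB-responsive ME-180 line, with 5 hr compound treatment and a FRET-based blue/green fluorescence readout.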
A short description of test [3]: qHTS assay to identify small molecule agonists of the endoplasmic reticulum stress response signaling pathway (AID 1159516; active means well fitted activation curve with a large enough effect in the signal ratio in the repeat runs, not every such curve was filed as active; the % refers to the signal ratio). A digest of the protocol: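 Fluorescence at 460 and 530 nm (405 nm excitation) reports beta-lactamase from an ER stress response element in HeLa cells treated 5 hr at 37 C.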
Test [4] can be described thus: qHTS assay to identify small molecule agonists of the endoplasmic reticulum stress response signaling pathway - cell viability counter screen (AID 1159517; calls by dose curve; further: nearly all actives have a fitted effect of over 50% in size). A digest of the protocol: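 Cytotoxicity of test compounds toward ESRE-bla HeLa cells was assessed after 5 hr exposure. The luminescent CellTiter-Glo signal was measured 30 min after reagent addition.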
Test [5] can be described thus: qHTS assay to identify small molecule antagonists of the retinoid-related orphan receptor gamma (ROR-gamma) signaling pathway - cell viability counter screen (AID 1159520). Further: nearly all actives have a fitted effect of over 50% in size. A digest of the protocol: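 Tet-on ROR gamma CHO cells (1,000/well) were plated 4 hr, given compounds in DMSO for 2 hr at 37 C, then induced with 1 uM final doxycycline for 16 hr. Viability was read as ATP by CellTiter-Glo luminescence after 30 min.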

The target in test [6] is Nuclear receptor ROR-gamma (Homo sapiens) (UniProt P51449). The test is described as follows: qHTS assay to identify small molecule antagonists of the retinoid-related orphan receptor gamma (ROR-gamma) signaling pathway (AID 1159521; further: nearly all actives have a fitted effect of over 50% in size; further: potency means the concentration at half of the fitted maximal effect). The method in brief: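 Tet-on ROR-gamma CHO cells with ROR response element-luciferase reporter; compounds added 2 hr before 1 uM doxycycline induction, then 16 hr at 37 C. Antagonism scored as decreased ONE-Glo luminescence.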

Test [7] is described as follows: qHTS assay to identify small molecule agonists of the AP-1 signaling pathway - cell viability counter screen (AID 1159525; calls by dose curve; further: nearly all actives have a fitted effect of over 55% in size). A digest of the protocol:
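Each titration point was normalised to DMSO and tetra n-octyl ammonium bromide controls. The read was Cell Titer Glo luminescence after 30 min at RT, following 5 h compound exposure of ME-180 AP-1-bla cells at 37 °C.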

The nature of test [8]: qHTS assay to identify small molecule agonists of the AP-1 signaling pathway (AID 1159526; calls by dose curve).
Test [9] has as its target Retinoic acid receptor RXR-alpha (Homo sapiens) (UniProt P19793). The test is described as follows: qHTS assay to identify small molecule agonists of the RXR signaling pathway (AID 1159527; calls by dose curve; further: nearly all actives have a fitted effect of over 35% in size; further: potency means the concentration at half of the fitted maximal effect). A digest of the protocol: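 GeneBLAzer RXR-alpha-UAS-bla HEK 293T cells in 2% charcoal-stripped FBS medium were exposed to compounds for 16 hr at 37 C in agonist mode. Beta-lactamase reporter read as 460/530 nm FRET ratio after 2 hr substrate loading.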

Test [10] can be described thus: qHTS assay to identify small molecule agonists of the RXR signaling pathway - cell viability counter screen (AID 1159529). Further: nearly all actives have a fitted effect of over 50% in size. A digest of the protocol: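 RXR-alpha-UAS-bla HEK 293T cells in medium with 2% charcoal-stripped FBS were pre-incubated 5 hr, then compound-treated 16 hr at 37 C. Viability was read by CellTiter-Glo luminescence in the same wells as the beta-lactamase assay, with tetraoctyl ammonium bromide as positive control.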

Test [11] in a line: qHTS assay to identify small molecule antagonists of the retinoid acid receptor (RAR) signaling pathway - cell viability counter screen (AID 1159551). Further: nearly all actives have a fitted effect of over 35% in size. The method in brief: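 In this counter screen, the RARE-luciferase line C3RL4 was exposed for 6 h at 37 C and 5% CO2 to compounds with retinol at 1 uM final. Cellular ATP, read by luminescence, served as the viability measure.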

Test [12] in a line: qHTS assay to identify small molecule antagonists of the estrogen related receptor (ERR) signaling pathway - cell viability counter screen (AID 1224818). The method in brief: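 Viability of ERR cells, CellTiter-Fluor fluorescence; 17.5 h compound exposure at 37 C, DMSO vehicle; 30 min reagent incubation at 37 C/5% CO2.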
Test [13] in a line: qHTS assay to identify small molecule antagonists of the estrogen related receptor signaling pathway with the pleiotropic PPARgamma coactivator (PGC) cell viability counter screen (AID 1224822). A digest of the protocol: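 17.5 h compound treatment of PGC/ERR cells at 37 C; readout CellTiter-Fluor fluorescence; run alongside the PGC/ERR antagonist screen to flag cytotoxic compounds.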

The nature of test [14]: qHTS assay to identify small molecule antagonists of the retinoic acid receptor (RAR) signaling pathway (AID 1159552; further: nearly all actives have a fitted effect of over 50% in size). The method in brief:
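Retinol signaling pathway inhibitors screened in C3RL4 RARE-luciferase reporter cells seeded overnight at 37 C, then compounds added with 1 uM (final) retinol as pathway substrate. After 6 hr at 37 C, luciferase luminescence read after 30 min at room temperature.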

Test [15] is described as follows: qHTS assay to identify small molecule agonists of the retinoic acid receptor (RAR) signaling pathway (AID 1159553). The conditions noted are these: C3RL4 RARE luciferase reporter, agonist, 6 h; activation: at 73.3 µM (top of the series). The method in brief: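 In this cell-based screen, 1,000 C3RL4 cells per well were cultured overnight, dosed with test chemicals in DMSO for 6 hr, and assessed for RARE luciferase luminescence.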

Inconclusive results are not listed. Calls of active or inactive are those of the source. Unless noted, the call rests on the fitted dose curve; in most records, active means well fitted curve in the direction sought with a large enough effect in the repeat runs; inconclusive means weak or mixed curves; inactive means no such curve, though single readings can be large; an effect the other way counts as inactive or inconclusive.

Chain of Retinoic acid receptor RXR-alpha (Homo sapiens) (P19793 whole entry, looked up): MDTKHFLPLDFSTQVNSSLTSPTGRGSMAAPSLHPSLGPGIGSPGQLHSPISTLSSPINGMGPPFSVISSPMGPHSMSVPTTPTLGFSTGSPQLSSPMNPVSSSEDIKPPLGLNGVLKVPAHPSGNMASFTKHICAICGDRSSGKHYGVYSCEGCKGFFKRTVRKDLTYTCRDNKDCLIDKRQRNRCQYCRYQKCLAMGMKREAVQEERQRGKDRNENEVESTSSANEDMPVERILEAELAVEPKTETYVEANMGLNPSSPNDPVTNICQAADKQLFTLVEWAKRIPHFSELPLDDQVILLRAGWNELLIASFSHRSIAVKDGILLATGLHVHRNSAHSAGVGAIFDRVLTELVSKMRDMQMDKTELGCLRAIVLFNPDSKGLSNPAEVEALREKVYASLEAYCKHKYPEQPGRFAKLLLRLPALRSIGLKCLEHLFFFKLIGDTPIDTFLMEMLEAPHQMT

As for `C=CCc1ccccc1OCC(O)CNC(C)C` (configuration not stated), the Potency entry in test [1], in [2], in test [3], in test [4], in test [5] and in test [6] was “inactive” in each case. Also, the Potency result in test [7], in test [8], in test [9], in [10] and in test [11] was “inactive” throughout. For the same compound, the compound was classed as inactive in [12] and in test [13].

With `N#CCCN(CCO)CCO`, the Potency result in test [1], in test [2], in test [3], in test [4], in test [5] and in [6] was “inactive” throughout. Also, the Potency entry in test [7], in [10] and in [11] was “inactive” each time.

For the compound `CC1(C)S[C@@H]2[C@H](NC(=O)C(c3ccccc3)S(=O)(=O)O)C(=O)N2[C@H]1C(=O)O` (some centres not stated), the Potency result in test [2], in [3], in [4], in [5], in test [6] and in [8] was “inactive” each time. Moreover, the Potency entry in test [9], in test [10], in test [11], in test [14] and in test [15] was “inactive” in each case.

For the compound `CCCCCC[C@@H](O)C/C=C\CCCCCCCC(=O)OCC(O)CO` (some centres not stated), the Potency result in [1], in test [2], in test [3], in [4], in test [5] and in [6] was “inactive” each time. For the same compound, the Potency entry in test [7], in test [11], in test [14] and in test [15] was “inactive” in each case. Also, the Potency in [9] is 49 µM (active).

Take `CCC1(CO)COCOC1`: the Potency entry in test [1], in test [2], in test [3], in [4], in test [5] and in test [6] was “inactive” throughout. The Potency result in test [8], in test [9], in [10], in [11], in [14] and in [15] was “inactive” each time.

With `CN1CCCN=C1COC(=O)C(O)(c1ccccc1)C1CCCCC1` (configuration not stated), the Potency result in test [1], in test [2], in test [3], in test [4], in test [5] and in test [6] was “inactive” each time. Moreover, the Potency result in [7], in [8], in test [10], in test [11], in test [14] and in [15] was “inactive” throughout.

In the case of `C1C[C@@H]2[C@H]3CC[C@H](C3)[C@@H]2C1`, the Potency entry in test [1], in test [2], in test [3], in test [4], in [5] and in test [6] was “inactive” throughout. Besides, the Potency result in [7], in [9], in test [10], in [11], in [14] and in test [15] was “inactive” in each case.

Turning to `Nc1nnc(-c2ccc([N+](=O)[O-])o2)o1`, the Potency result in [1], in test [2], in test [3], in [4], in test [5] and in test [7] was “inactive” in each case. The Potency entry in test [10], in test [11] and in [14] was “inactive” throughout. In test [6], the Potency is 6.86 µM (active).

`CNC(=O)c1cnn(-c2nc(N)c3ncn([C@@H]4O[C@H](CO)[C@@H](O)[C@H]4O)c3n2)c1`: the Potency entry in [2], in [3], in test [4], in [5], in [8] and in test [9] was “inactive” throughout. Besides, the Potency entry in test [11] and in [14] was “inactive” each time.

As to `O=c1[nH]c2ccc(Cl)cc2o1`, the Potency result in [2], in test [3], in [4], in test [6], in test [8] and in test [9] was “inactive” throughout. Further, the Potency entry in [10], in [11] and in [14] was “inactive” each time.
